SNCA viab count – counter-screen for SNCA expression inhibitors: cell viability | HEK-293-SNCA-luc viability, GF-AFC fluorescence, 24 h | Potency, µM (top dose mostly 57.1 µM), for the others: top-dose activity change, negative = cytotoxicity, hits mostly cytotoxic | hit rate 0.12% among 150,000 | AID 1671193;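 also: potency is read from the fitted curve at half-maximal effect; 0% = DMSO-treated cells and -100% = medium-only wells without cells; nearly all actives have a fitted effect of over 30% in size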
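Cytotoxicity counterscreen: after 24 h compound treatment of genome-edited SNCA-luciferase HEK-293 cells, live-cell protease substrate GF-AFC read by fluorescence after 30 min; activity scaled between DMSO (0%) and medium-only (-100%), curves Hill-fitted.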
SNCA expr inh – SNCA gene expression inhibition. Potency, µM (highest dose often 57.2 µM), for the others: at the highest dose activity change, negative = inhibition, usual class: inhibitors. hit rate 0.17% among 140,000. AID 1671194. HEK-293 SNCA-luciferase knock-in, luminescence, 24 h;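 also: potency is read from the fitted curve at half-maximal effect; plate controls were DMSO cells for no effect and cell-free wells for full effect; nearly all actives have a fitted effect of over 45% in size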
IP6K1 inh – IP6K1 kinase inhibition; Q92551; IP6K1 kinase, ADP-Glo luminescence, 2 h; hits give low values; activity change, % (series mostly up to about 58 µM); hit rate 0.81% among 140,000; in the data active = activity change below about -25%; also: % is scaled to controls: 0 for no effect and ±100 for the full control effect
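ADP-Glo luminescence measures ADP made by human IP6K1 during a 2 h RT reaction with ATP/IP6 (mix at 1.3 mM/130 uM); top library doses 57.5 and 19.1 uM final.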
KDM5B inh – blocks human KDM5B histone demethylase activity | Q9UGL1 | KDM5B demethylase, FDH-coupled NADH fluorescence (FDH is formaldehyde dehydrogenase) | Potency, µM (highest dose often 57.7 µM), most hits filed as inhibitors | hit rate 2.6% among 220,000; also: potency is read from the fitted curve at half-maximal effect; 0% is about no effect; nearly all actives have a fitted effect of over 70% in size
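Inhibition is measured as reduced NADH fluorescence generation from FDH coupling to formaldehyde release. Truncated KDM5BΔAP at 200 nM final acts on H3K4me3 peptide (12.5 µM in substrate mix) in pH 7.5 HEPES buffer with Tween-20, 30 min, room temperature.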
* hit, by the source's call; i = inactive; ? = inconclusive; . = no result shown; [ ] = remark or other dose. Sampled rows, rich in hits. Any-hit rate of the full collection: about 3%. Unless noted, calls follow the shape of the dose curve; as a rule, active = well fitted curve in the direction sought with a large enough effect; inconclusive = small, poorly fitted or top-dose-only effect, or another doubt; inactive = no such curve, though single readings can be large; an effect the other way counts as inactive or inconclusive.

SMILES | SNCA viab count | SNCA expr inh | IP6K1 inh | KDM5B inh
COc1ccccc1-c1nc2nccc(-c3cc4ccccc4o3)n2n1 | -28.0% | 11.4% | 6.6 | 25.1µM*
OCCC1CN(CCOc2ccc(F)cc2)CCN1CC1CCCCC1 (stereo unspecified) | 7.1% | -2.6% | -2.0 | i
COc1ccc(CNC(=O)Cn2cccc2-c2nc(-c3ccc4c(c3)OCO4)no2)cc1OC | 1.1% | 0.0% | 17.3 | i
O=C(Nc1ccccc1Cl)N1CCCC2(C1)Nc1cccnc1NC2=NC1CCCC1 (stereo unspecified) | ? | -25.4% | 1.3 | 28.2µM*
Cn1ncc2c(C(=O)Nc3cccc(F)c3)cc(-c3cccc(F)c3)nc21 | . | . | 1.6 | .
COC(=O)CNC(=O)c1nc(-c2ccc(Cl)cc2Cl)c2cnccn12 | 1.7% | -17.9% | -14.4 | 79.4µM*
COCCn1c(=O)c2c(n1Cc1ccccc1)CN(Cc1cccc(C)n1)CC2 | 1.3%[87.6 µM] | 2.0%[87.6 µM] | 8.1 | 35.5µM*
CN(C)C[C@@H]1CN(c2ncccn2)C[C@H]1NS(=O)(=O)c1ccc(C#N)cc1 | 0.5% | -0.3% | 7.1 | ?
c1ccc(-c2nnc3ccc(-c4ccoc4)nn23)nc1 | -6.6%[87.6 µM] | -25.5%[87.6 µM] | -16.9 | 31.6µM*
O=C(Nc1ccccc1F)N1CCCN(c2ccc3nnc(-c4ccccc4)n3n2)CC1 | . | . | -0.3 | .
Fc1cc(F)cc(Cc2nc3nccc(-c4ccco4)n3n2)c1 | 10.9% | 4.2% | -3.5 | 25.1µM*
COc1cc(-c2ccnc3nc(-c4ccco4)nn23)cc(OC)c1OC | -3.4% | 12.9% | -7.6 | 25.1µM*
COc1cccc(-c2cc(C(=O)NCc3cccc(F)c3)c3cnn(C)c3n2)c1 | . | . | 1.2 | .
COc1ccc(NC(=O)c2cc3c(N(C)Cc4ccccc4)nc(C)cn3n2)cc1 | 7.3% | -6.2% | 12.2 | 31.6µM*
CCOC(=O)[C@H]1C[C@]2(CCCCN(CCOC)C2=O)N(C(=O)Cc2cccs2)[C@H]1c1ccco1 | . | . | -6.1 | .
CN1C[C@@H](NC(=O)c2ccc3c(c2)OCO3)C[C@H]1c1nc(-c2ccc(Cl)cc2)no1 | ? | -31.1%[87.6 µM] | -1.7 | 31.6µM*
COc1ccccc1-c1cc(C(=O)NCc2cccnc2)nc2c1cnn2C | -11.4% | 49.2% | -1.9 | ?
O=S(=O)(c1ccc(-c2cnc(C3CC3)o2)cc1)N1CCN(c2cccc(Cl)c2)CC1 | 11.5% | -4.7% | -6.3 | i
CC(=O)Nc1cccc(-c2cc3c(ccn3Cc3ccncc3)c(N3CCOCC3)n2)c1 | 9.2%[87.6 µM] | 6.3%[87.6 µM] | -1.5 | 28.2µM*
COc1ccccc1NC(=O)c1cc2c(N3CCSCC3)nc(C)cn2n1 | 3.1% | -5.7% | 5.0 | 28.2µM*
O=C(NCC(F)(F)F)C1CCCN(c2nccc(Nc3ccccc3F)n2)C1 (stereo unspecified) | -3.2%[12.5 µM] | ? | 13.8 | .
Cc1cn2nc(C(=O)Nc3ccc4c(c3)OCCO4)cc2c(N(C)Cc2ccccc2)n1 | -14.8% | -6.9% | 12.9 | 28.2µM*
COc1ccccc1-c1ccnc(N[C@H]2CO[C@H]3[C@@H]2OC[C@@H]3NS(=O)(=O)c2cccs2)n1 | -0.7% | -22.7% | -6.6 | ?
COc1ccc(-c2coc3cc(O)cc(O)c3c2=O)cc1 | -11.2% | ? | . | .
Cn1nc(C2CCCN2)c2c(C(=O)NCc3cccs3)cc(C3CC3)nc21 (stereo unspecified) | -0.2% | 87.5% | -3.6 | ?
SMILES | SNCA viab count | SNCA expr inh | IP6K1 inh | KDM5B inh
COc1cc(-c2cnc3ccccc3c2)cc2c1OCCNC2 | 7.7% | -5.4% | 10.7 | i
Cc1nc2ncccn2c1C(=O)N1CCC(c2[nH]ncc2-c2ccccc2)CC1 | -24.3% | -17.5% | -3.2 | 28.2µM*
CCc1nc2c(=O)n(CC(=O)N3CCC(Cc4ccccc4)CC3)nc(C)c2s1 | 19.0% | -4.1% | 5.5 | i
COc1ccccc1-c1ccc(CN2CCCCC2C(=O)NCC(F)(F)F)cc1 (stereo unspecified) | . | . | 26.4 | .
CNC(=O)[C@@H](Cc1ccccc1)N1CCC[C@H]1C(=O)NCc1cccnc1 | 3.3%[87.6 µM] | 1.1%[87.6 µM] | 2.9 | i
COc1ccc(CNC(=O)c2noc(-c3ccc4c(c3)OCO4)n2)cc1 | 13.4% | 100.3% | -0.6 | 28.2µM*

Source: PubChem (National Center for Advancing Translational Sciences (NCATS))
